Compounds with a hit are over-represented: about 11% of the library has one in this group of screens.
Autophagy HCS: alters autophagy in cells; AID 463193; 0.98% of 190,000 active; calls only at 10 µM (by protocol); MEF GFP-LC3 puncta imaging; test concentration mostly 10 µM;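 active = percentage of spot-positive cells more than 3 SD above its plate mean, without a fluorescence outlier flag or 80% toxicity; inconclusive = no clear call, values can overlap the other calls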
WT yeast gro inh: growth inhibition of WT yeast, mitochondrial fusion screen | mitochondrial fusion phenotypic screen, WT strain | inhibition, % at 10 µM | 2.1% of 190,000 active; in the data active = inhibition above about 58%; tested in S. cerevisiae
L major viab: inhibitors of Leishmania major promastigote growth | Leishmania major promastigotes, resazurin fluorescence viability | inhibition, % at 10 µM | 9% of 200,000 active | AID 1063; in the data active = inhibition above about 50%;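 note: promastigotes grown with compound for 44 hours at 28 °C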
Insulin prom inh: TRM-6 insulin promoter activity inhibition; TRM-6 cells (human fetal islet line), insulin promoter-eGFP reporter, imaging; reporter expression induced with tamoxifen; inhibition, % at 2 µM; 0.9% of 130,000 active;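 active = inhibition above the mean plus 3 SD, with well images judged a real hit on visual review, cut at about 60% in these data, passing the limit was not always enough; inconclusive = inhibition over the cutoff but images rejected on review; inactive = inhibition not above the cutoff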
Insulin prom up: MIN6 insulin promoter up-regulation; MIN6 insulin promoter-GFP reporter, high-content imaging; stronger effect = higher value; z-score at 5 µM; 0.3% of 190,000 active;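 active = z-score above 3 at 5 µM with at least 500 cells counted in the well; inconclusive = wells under 500 cells, flagged as cytotoxic or low count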
Of the large screens only hits and unclear results are named; the others gave an inactive call; ! = repeats disagree.

N#CCC(=O)Nc1ccc(C(=O)NCc2cccc(Cl)c2)cc1	none (no result: Autophagy HCS, WT yeast gro inh, L major viab, Insulin prom inh)
OCCNc1ncnc2c1c(-c1ccccc1)c(-c1ccccc1)n2Cc1ccco1	none
COc1ccc(-c2ncccc2O)cc1	none
Cc1ccc(C)c(C(=O)CN2C(=O)NC3(CCC(C)CC3)C2=O)c1 (stereo unspecified)	none (no result: Insulin prom inh)
c1cc2c3c(cccc3c1)C(N1CCCCC1)=N2	Insulin prom inh 87
N=c1sccn1CC(=O)Nc1cc(Cl)ccc1Oc1ccccc1	L major viab 100
CCCCOc1ccc(/C=C/C(=O)Nc2ccc(C(N)=O)cc2)cc1	L major viab 91
CCc1nnc2n1N=C(c1ccc(-c3ccc(Cl)cc3Cl)o1)CS2	none (no result: WT yeast gro inh, Insulin prom up)
CN(C(=O)Cc1noc2ccccc12)c1ccccc1	none
CCOc1ccc(OCC(=O)c2c(O)c3ccccc3oc2=O)cc1	none
CCc1cc2c(cc3c(=O)n(CC(=O)NCCCN(CC)CC)nc(CC)n32)s1	L major viab 92
CCc1ccc2[nH]c(=O)c(CN(Cc3ccccc3)C(=O)Nc3ccccc3OC)cc2c1	L major viab 64
O=C(O)CCN1C(=O)c2ccc(NC(=O)Cc3ccc(Cl)cc3)cc2C1=O	none (no result: Insulin prom inh)
C=CCn1c(SCC(=O)N2CCc3ccccc3C2)nnc1-c1ccncc1	none
O=C(/C=C/NNC(=O)c1ccccc1)c1ccc([N+](=O)[O-])cc1	L major viab 79.5 (no result: Insulin prom up)
CC(C)N1CCC(N2CCN(Cc3ccc(-c4ccccc4Cl)o3)CC2CCO)CC1 (stereo unspecified)	L major viab 89
COc1ccc2nc(SCC(=O)Nc3c(C)cccc3C)[nH]c2c1	Insulin prom up 3.3
Cc1cc(C)cc(NC(=S)NC2CC3CCCC(C2)N3C2CCCC2)c1 (stereo unspecified)	L major viab 52.9 (no result: Insulin prom inh)
CC1=CC(=Nc2c(C)n(C)n(-c3ccccc3)c2=O)C=C(C)C1=O	L major viab 72 (no result: Insulin prom inh)
Cc1ccc(-c2nn3c(C)nnc3c3ccccc23)cc1S(=O)(=O)N1CCN(CCO)CC1	Autophagy HCS active (no result: Insulin prom inh)
Cn1c(=O)c2c(nc(Sc3ncnn3CC(=O)NC3CCCCC3)n2C)n(C)c1=O	none (no result: Autophagy HCS, WT yeast gro inh, L major viab, Insulin prom inh)
CC(C)NC(=O)CN(C)S(=O)(=O)c1ccc(F)cc1	none (no result: Insulin prom inh)
CCOC(=O)CN1C(=O)CSc2ccccc21	none (no result: Insulin prom inh)
CCn1ncc(/C=N\NC(=O)c2ccc3c(c2)c(C)c(C)n3Cc2ccccc2)c1C	none (no result: Insulin prom up)
O=C(CCC(=O)OCC(F)(F)C(F)F)Nc1ccccc1F	none
CCOC(=O)c1c(C)nc2sc(C(=O)Nc3ccccc3)c(N)c2c1-c1ccc(OC)cc1	L major viab 97 (no result: Insulin prom up)
CCCCNC(=O)CSc1nc2ccsc2c(=O)n1C1CCN(C(=O)OCC)CC1	L major viab 87
CCc1nn(CC(=O)NCCCN(CC)c2cccc(C)c2)c(=O)c2cc3occc3n12	none
O=C(CN1C(=O)c2ccccc2C1=O)c1ccccc1	none (no result: Insulin prom up)
CC(C)NC(=O)C1(c2ccccc2)CC1(Cl)Cl (stereo unspecified)	none (no result: Insulin prom inh)
C=CCN1C(=O)C(O)(CC(=O)c2ccc(OC)cc2OC)c2cc(Br)ccc21 (stereo unspecified)	L major viab 74
CCOC(=O)C1=C(C)C2C3C(=O)N(c4ccccc4C)C(=O)C3C1(C)C1C(=O)N(c3ccccc3C)C(=O)C21 (stereo unspecified)	L major viab 56
CCN1CCc2nc3ccccc3c(C(=O)Nc3ccc(C#N)cc3)c2C1	none (no result: Insulin prom inh)
Cn1nc(-c2ccccc2)c(N2CCCCC2)cc1=O	none (no result: Insulin prom inh)
Cc1cc(C(C)(C)C)ccc1OCCCCN1CCCC1	L major viab 99
Cn1c(-c2cccc([N+](=O)[O-])c2)cnc1NCc1cccc([N+](=O)[O-])c1	none (no result: Insulin prom inh)
CC(C)c1ccccc1NC(=O)COC(=O)c1c2c(nc3ccccc13)CCN(Cc1ccccc1)C2	Autophagy HCS active
CN(C1=C(NC(=O)c2ccccc2)C(=O)c2ccccc2C1=O)C1CCS(=O)(=O)C1 (stereo unspecified)	L major viab 99
C[N+](C)(C)CCOc1ccc([N+](=O)[O-])cc1	none (no result: Insulin prom inh)
Cc1nc2c(-c3ccccc3)c(C)nn2c(N)c1-c1ccccc1	WT yeast gro inh 74, L major viab 100 (no result: Insulin prom up)
CCN1/C(=C/C(C)=O)Sc2ccc(OC)cc21	none (no result: Insulin prom inh)
O=C(NCCCn1ccnc1)c1cc(-c2ccc3c(c2)OCO3)on1	none
COC(=O)C1CCN(Cc2ccc(OCCCN3CCN(c4ccc([N+](=O)[O-])cc4)CC3)cc2)CC1	L major viab 96 (no result: Insulin prom inh)
Cc1ccc(-n2cc(C(=O)c3ccc(N4CCN(C)CC4)cc3)nn2)cc1Cl	L major viab 100.5 (no result: Insulin prom inh)
CC1=C(CC(=O)c2ccccc2)C(=O)c2ccccc2C1=O	L major viab 94.0 (no result: Insulin prom up)
NNc1nc2c(-c3ccc(F)cc3)nnn2c2ccccc12	L major viab 97 (no result: Insulin prom inh)
Cc1cccnc1NC1CCCCC1	Insulin prom inh 78.6
COc1ccc(-n2c(C)cc(/C=N/Nc3nnc(C)n3N)c2C)cc1	none
CC(C)OC(=O)c1c(-c2ccc(C(C)C)cc2)csc1NC(=O)C1CCCO1 (stereo unspecified)	WT yeast gro inh 70 (no result: Insulin prom inh)
CCOC(=O)N1CCN(S(=O)(=O)c2cccs2)CC1	none
COc1ccc2[nH]cc(C=O)c2c1	none
C/C(N)=C(/C#N)C(=O)CSc1cc(C)c2cc(C)cc(C)c2n1	Autophagy HCS active (no result: Insulin prom inh)
CCN(CC)Cc1ccccc1Sc1ccccc1	L major viab 94
Cc1ccccc1NC(=S)N1CCN(Cc2ccc3c(c2)OCO3)CC1	none (no result: Insulin prom inh)
C=CCNS(=O)(=O)c1cccc(C(C)=O)c1	L major viab 54
O=C(N/N=C/c1ccc(O)c(O)c1)c1cccc(S(=O)(=O)N2CCCCC2)c1	none (no result: Insulin prom inh)
Cn1nnnc1Sc1ncnc2scc(-c3ccc(F)cc3)c12	L major viab 91.3 (no result: Insulin prom inh, Insulin prom up)
CC(CCc1ccccc1)NC(=O)CN1CCSc2ccccc21 (stereo unspecified)	none (no result: Insulin prom inh)
COc1cc(-n2c(-c3ccccc3)n[nH]c2=S)c(OC)cc1Cl	L major viab 59 (no result: Insulin prom inh)
Clc1ccc(C2=Nn3c(Cn4nnc5ccccc54)nnc3SC2)cc1	none (no result: Autophagy HCS, WT yeast gro inh, L major viab, Insulin prom inh)
COc1cc(OC)cc(N(C(=O)C2COc3ccccc3O2)C(C(=O)NC2CCCCC2)c2ccc(O)cc2)c1 (stereo unspecified)	L major viab 64
COc1ccc(C(C)C)cc1S(=O)(=O)n1cnc(C)c1	none (no result: Insulin prom up)
COCCCn1c(SCCc2ccccc2)nc2cc(OC)c(OC)cc2c1=N	L major viab 51
O=C1[C@H]2C(c3ccccc3)=NN(c3ccccc3)[C@H]2C(=O)N1c1ccccc1	none
CC(=O)NCC(=O)OCN1C(=O)c2ccccc2C1=O	none (no result: Insulin prom up)
CC(C)COc1ccc(-c2cc(C(=O)NN)[nH]n2)cc1	none
CCN1CCCC1CNC(=O)c1ccc(N2CCOCC2)c(NS(=O)(=O)c2ccc(OC)cc2)c1 (stereo unspecified)	none
CN1c2ccccc2C(C)(C)C12C=Nc1c(ccc3ccccc13)O2 (stereo unspecified)	none
COc1cc2cc(CN(C(=O)NC3CCCCC3)C3CCCC3)c(=O)[nH]c2cc1OC	none (no result: Insulin prom inh)
CC1=NN(C(N)=S)C(=O)C1N=Nc1ccccc1C (stereo unspecified)	WT yeast gro inh 65 (no result: Insulin prom up)
CC(=O)NC1C(c2nc3ccccc3s2)=C(c2ccccc2)C(=O)N1c1ccc(C)cc1 (stereo unspecified)	WT yeast gro inh 68.0, L major viab 96.9
Cc1cccc(C(=O)NC(=S)NNC(=O)c2cccs2)c1	none
CCC(C)n1c(SCC(=O)Nc2ccccc2C(F)(F)F)nc2ccsc2c1=O (stereo unspecified)	L major viab 95.9
S=c1[nH]nc(CSCc2ccccc2Cl)n1C1CCCCC1	WT yeast gro inh 73.6 (no result: Insulin prom inh)

Bioassay records as filed in PubChem.
